{"source": "PubChem BioAssay AID687020", "about": "(Broad Institute, 2013)", "note": "Screen size: about 1,400 compounds; about 100 (7.1%) were called active. How the calls were made is not given here. These entries were drawn from the full list. Entries with a potency or affinity are not part of this list."}
{"assay": "viability loss in Vero cells – cell-based, plate reader, cherry-pick samples, cytotoxicity control, dose response (AID 687020);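 further: compounds incubated with cells for three days before luminescence read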", "settings": "series mostly up to 19.5 µM"}
{"compound": "O=S(=O)(Nc1nc(SCc2ccc(Cl)cc2)n[nH]1)c1ccc(F)cc1", "outcome": "inactive"}
{"compound": "Cc1ccc(C(=O)OCC(=O)Nc2ccccc2C(F)(F)F)cc1S(=O)(=O)N1CCCCC1", "outcome": "inactive"}
{"compound": "O=C(NCCc1ccccc1)c1ccccc1NC(=O)C1CCCCC1C(=O)O", "note": "(stereo unspecified)", "outcome": "inactive"}
{"compound": "OC[C@@H]1[C@@H](c2ccccc2)C2(CN(Cc3nccs3)C2)N1Cc1cccnc1", "outcome": "inactive"}
{"compound": "C[C@@H]1CN([C@@H](C)CO)C(=O)c2cc(C#Cc3cccc(F)c3)cnc2O[C@@H]1CN(C)C(=O)C1CCC1", "outcome": "inactive"}
{"compound": "CC(=O)NC(c1cccc(F)c1)c1nc(-c2ccc(N(C)C)cc2)cs1", "note": "(stereo unspecified)", "outcome": "inactive"}
{"compound": "CC1CCC(CN2C(Nc3ccccc3)=NC[C@@H]2C)CC1", "note": "(stereo partly specified)", "outcome": "inactive"}
{"compound": "CC(C)CCCN1CCN=C1Nc1ccccc1", "outcome": "inactive"}
{"compound": "Cc1ccc(/C=N/NC(=O)c2ccc(-n3cnnn3)cc2)cc1", "outcome": "inactive"}
{"compound": "CS(=O)(=O)N1[C@@H]2CNC[C@H]1C2c1ccc(-c2ccccc2)cc1", "note": "(stereo partly specified)", "outcome": "inactive"}
{"compound": "COc1ccc2c(c1)OC[C@H]1[C@H]2N2C(=O)c3cc(OC)ccc3NC(=O)[C@@]2(C)[C@H]1c1ccccc1", "outcome": "inactive"}
{"compound": "CCOC(=O)C1CCN(C(=O)C2CC(=O)N(c3ccc4c(c3)OCCO4)C2)CC1", "note": "(stereo unspecified)", "outcome": "inactive"}
{"compound": "c1ccc(COCCCn2cc(-c3ccccc3)nn2)cc1", "outcome": "inactive"}
{"compound": "C[C@@H]1CN([C@H](C)CO)C(=O)c2cc(C#Cc3ccc(F)cc3)cnc2O[C@@H]1CN(C)C", "outcome": "inactive"}
{"compound": "CCCNC(=O)NC[C@@H]1[C@@H](c2ccc(C3=CCCC3)cc2)[C@@H](CO)N1C(=O)CC", "outcome": "inactive"}
{"compound": "COc1ccccc1S(=O)(=O)N(C)C[C@H]1Oc2cc(C#CCC(C)C)ccc2S(=O)(=O)N([C@@H](C)CO)C[C@@H]1C", "outcome": "inactive"}
{"compound": "N#C[C@H]1[C@H](c2ccc(C#CC3CCCCC3)cc2)[C@@H](CO)N1C(=O)Cc1ccccn1", "outcome": "inactive"}
{"compound": "CCc1c(C2(O)CCCCC2)[nH]c2c(C(=O)OC)cc(Cl)cc12", "outcome": "inactive"}
{"compound": "Cc1ccc(S(=O)(=O)N2CCCCC2)cc1NC(=O)CCOc1ccccc1", "outcome": "inactive"}
{"compound": "COc1ccc(NC(=O)CN(C)CCOc2ccc(Cl)cc2)cc1OC", "outcome": "inactive"}
{"compound": "CCN(CC)S(=O)(=O)c1ccc(N2CCOCC2)c(NC(=O)c2ccccc2)c1", "outcome": "inactive"}
{"compound": "O=C(COc1ccc2c(-c3ccccc3)cc(=O)oc2c1)NC1CCS(=O)(=O)C1", "note": "(stereo unspecified)", "outcome": "inactive"}
{"compound": "C[C@H](CO)N1C[C@H](C)[C@H](CN(C)C(=O)Nc2ccc(-c3ccccc3)cc2)OCc2ccccc2-c2c(n(C)c3ccccc23)C1=O", "outcome": "inactive"}
{"compound": "CCOC(=O)C1=C(CS(=O)(=O)c2ccc(C)cc2)NC(=O)NC1c1cc(OC)c(O)c(OC)c1", "note": "(stereo unspecified)", "outcome": "inactive"}
{"compound": "COc1ccccc1CNC(=O)CCCN1C(=O)NC2(CCCC2)C1=O", "outcome": "inactive"}
{"compound": "COc1ccccc1Cn1c(=S)[nH]c2cc(C(=O)N3CC(C)CC(C)C3)ccc2c1=O", "note": "(stereo unspecified)", "outcome": "inactive"}
{"compound": "CCc1ccc(NC(=O)COc2ccc3c(c2)OCO3)cc1", "outcome": "inactive"}
{"compound": "CC1CCc2sc(C(=O)NN=C3CCCC3)cc2C1", "note": "(stereo unspecified)", "outcome": "inactive"}
{"compound": "COc1ccc(S(=O)(=O)N2CCC(C(=O)N[C@H](C(=O)NCc3ccccc3)C(C)C)CC2)cc1", "outcome": "inactive"}
{"compound": "CC(C)c1ccc(NC(=O)[C@H](NC(=O)[C@@H]2Cc3ccccc3CN2)c2ccccc2)cc1", "outcome": "inactive"}
{"compound": "COc1ccc(NC(=O)Nc2cccc3c2O[C@H](CN(C)C(=O)NC2CCCCC2)[C@H](C)CN([C@@H](C)CO)C3=O)cc1", "outcome": "inactive"}
{"compound": "CCCNC(=O)N1[C@H](CO)[C@H](c2ccccc2)[C@@H]1CNC(=O)c1ccc(F)cc1", "outcome": "inactive"}
{"compound": "COc1ccc(S(=O)(=O)N2CCCCCC2)cc1NC(=O)Cc1cccc(C(F)(F)F)c1", "outcome": "inactive"}
{"compound": "O=C(C1CC1)N1[C@@H](CO)[C@@H]2c3ccccc3NC[C@@H]21", "outcome": "inactive"}
{"compound": "C[C@H](NC(=O)[C@H]1N[C@H]2c3ccc(-c4cccnc4)c(=O)n3C[C@H]2[C@@H]1CO)c1ccccc1", "outcome": "inactive"}
{"compound": "O=C(NCc1ccccc1F)[C@H]1N[C@H]2c3ccc(-c4ccccc4F)c(=O)n3C[C@H]2[C@@H]1CO", "outcome": "inactive"}
{"compound": "NC(=O)c1ccccc1NC(=O)COC(=O)C1(c2ccccc2)CC1", "outcome": "inactive"}
{"compound": "CSCCC(NC(=O)COc1ccccc1)C(=O)OCCOc1ccc(C)cc1", "note": "(stereo unspecified)", "outcome": "inactive"}
{"compound": "COc1cc(OC)cc(C(=O)Nc2ccc(N3CCN(C(=O)c4cccs4)CC3)cc2)c1", "outcome": "inactive"}
{"compound": "Cc1cccc(OCC(=O)Nc2ccc(N3CCN(C(=O)c4ccccc4)CC3)cc2)c1C", "outcome": "inactive"}
{"compound": "C/C(CC(=O)Nc1ccc(Cl)c(Cl)c1)=N\\NC(=O)Cc1ccccc1", "outcome": "inactive"}
{"compound": "COc1ccc(S(=O)(=O)Nc2cccc3c2O[C@@H](CN(C)S(C)(=O)=O)[C@@H](C)CN([C@@H](C)CO)C3=O)cc1", "outcome": "inactive"}
{"compound": "CCC(C)c1ccc(NC(=O)NCCN2CCCCC2)cc1", "note": "(stereo unspecified)", "outcome": "inactive"}
{"compound": "OC(CSc1nnnn1-c1ccccc1)Cn1c2ccccc2c2ccccc21", "note": "(stereo unspecified)", "outcome": "inactive"}
{"compound": "C[C@@H]1CCCCO[C@H](CN(C)S(=O)(=O)c2ccccc2)[C@@H](C)CN([C@@H](C)CO)C(=O)c2cc(NC(=O)c3ccncc3)ccc2O1", "outcome": "inactive"}
{"compound": "CCC(N=c1cc(-c2ccc(OC)c(OC)c2)oc2ccc(C)cc12)C(=O)O", "note": "(stereo unspecified)", "outcome": "inactive"}
{"compound": "CN(C)S(=O)(=O)N1CCC(Oc2ccc(C(=O)N3CCCCCCC3)cc2)CC1", "outcome": "inactive"}
{"compound": "O=C(NCC1CC1)c1onc(CSc2ccc(F)c(F)c2)c1C(=O)NCC1CC1", "outcome": "inactive"}
{"compound": "O=C(O)CCCCCCCCc1cn(CCc2c[nH]c3ccccc23)nn1", "outcome": "inactive"}
{"compound": "COc1ccc(CC(=O)NC2CCCCCC2)c(OC)c1", "outcome": "inactive"}
{"compound": "COc1ccc(S(=O)(=O)N2CCN(CC(=O)NC3CC3)CC2)cc1", "outcome": "inactive"}
{"compound": "CC12CCC(=O)N1C(C(=O)Nc1nc(-c3ccccc3)cs1)CS2", "note": "(stereo unspecified)", "outcome": "inactive"}
{"compound": "C[C@@H]1CCCCO[C@H](CN(C)S(C)(=O)=O)[C@@H](C)CN([C@H](C)CO)C(=O)c2cc(NC(=O)CCC(F)(F)F)ccc2O1", "outcome": "inactive"}
{"compound": "O=C(Cn1cnc2c(NCc3ccccc3)ncnc21)NCC1CCCO1", "note": "(stereo unspecified)", "outcome": "inactive"}
{"compound": "CCCN1Cc2cccc(C(=O)Nc3ccc4c(c3)OCCO4)c2C1=O", "outcome": "inactive"}
{"compound": "Cn1cc([C@]2(O)C(=O)Nc3ccccc32)c2ccccc21", "outcome": "inactive"}
{"compound": "CN1c2ccc(Br)cc2[C@@H]2[C@@H](CCN2S(=O)(=O)c2ccccc2)[C@H]1CO", "outcome": "inactive"}
{"compound": "Cc1ccccc1NS(=O)(=O)c1ccc(S(=O)(=O)N2CCCC2)cc1", "outcome": "inactive"}
{"compound": "CCN(CC(=O)Nc1c(F)cccc1F)C(=O)C1CCN(S(=O)(=O)c2ccc(F)cc2)CC1", "outcome": "inactive"}
{"compound": "C/C=C/c1ccc([C@H]2[C@@H](CO)N(C(=O)C3CCC3)[C@@H]2CNC(=O)NC(C)C)cc1", "outcome": "inactive"}
{"compound": "CC(O)(c1cccc(F)c1)c1nc(/C=C/c2ccccc2)cs1", "note": "(stereo unspecified)", "outcome": "inactive"}
{"compound": "COc1ccc(-c2csc(C(O)c3cccc(OC)c3)n2)cc1", "note": "(stereo unspecified)", "outcome": "inactive"}
{"compound": "CC(OC(=O)c1ccc(O)cc1)C(=O)Nc1nc(-c2ccccc2)cs1", "note": "(stereo unspecified)", "outcome": "inactive"}
{"compound": "N#Cc1cccc(-c2ccc(C3[C@@H]4CN(C(=O)c5cccnc5)C[C@H]3N4)cc2)c1", "note": "(stereo partly specified)", "outcome": "inactive"}
{"compound": "C[C@H](CO)N1C[C@H](C)[C@H](CN(C)C(=O)NC2CCCCC2)Oc2ccc(NC(=O)Cn3cnnn3)cc2C1=O", "outcome": "inactive"}
{"compound": "CCCCCC(=O)N1C[C@@H](O)[C@H](n2cc(COC(=O)c3ccccc3)nn2)C[C@@H]1c1ccc(C)cc1", "outcome": "inactive"}
{"compound": "O=C(C1CCCCC1)N1C[C@H](O)[C@@H](n2cc(C3CC3)nn2)C[C@@H]1c1ccccc1", "outcome": "inactive"}
{"compound": "CCc1c(C2CC2)ncn1Cc1cccc(-c2ccccc2)c1", "outcome": "inactive"}
{"compound": "FC(F)(F)c1nc2ccccc2n1CCNc1nc(CN2CCCCC2)cs1", "outcome": "inactive"}
{"compound": "CN(C)c1cccc(C(=O)Nc2cc(C(F)(F)F)ccc2-n2cnc3ccccc32)c1", "outcome": "inactive"}
{"compound": "O=S1(=O)N[C@@H](Cc2ccccc2)COc2cc(N3CCOCC3)ccc21", "outcome": "inactive"}
{"compound": "c1ccc(-c2cn(C[C@H]3CC[C@@H]([C@@H]4CC[C@H](Cn5cc(-c6ccccc6)nn5)O4)O3)nn2)cc1", "outcome": "inactive"}
{"compound": "COc1ccc(NC(=O)N[C@@H]2CC[C@@H](CCNS(=O)(=O)c3cccc(Cl)c3)O[C@@H]2CO)cc1", "outcome": "inactive"}
{"compound": "O=C(Cc1cccnc1)N[C@H]1CC[C@@H](CCn2cc(Cc3ccccc3)nn2)O[C@H]1CO", "outcome": "inactive"}
{"compound": "COc1ccc(S(=O)(=O)N[C@H]2CC[C@@H](CCNC(=O)CN3CCOCC3)O[C@H]2CO)cc1", "outcome": "inactive"}
{"compound": "O=C(OCc1ccccc1)N1CCCC2CC1c1ccccc12", "note": "(stereo unspecified)", "outcome": "inactive"}
{"compound": "CCCCN(C(=O)c1ccc2c(c1)NC(=O)CS2)c1ccccc1", "outcome": "inactive"}
{"compound": "CSCCC(NS(=O)(=O)c1cccs1)C(=O)NCc1ccccc1", "note": "(stereo unspecified)", "outcome": "inactive"}
{"compound": "COc1ccc(C)cc1NC(=O)C(c1ccccc1)N1CCN(CC(=O)N2CCOCC2)CC1", "note": "(stereo unspecified)", "outcome": "inactive"}
{"compound": "COc1ccc2c3c(n(C)c2c1)[C@H](CO)N(Cc1ccccc1F)CC31CCN(C(C)=O)CC1", "outcome": "inactive"}
{"compound": "CN1C(C(=O)NCc2ccc(OC(F)(F)F)cc2)CC2Cn3c(nc4ccccc43)C21", "note": "(stereo unspecified)", "outcome": "inactive"}
{"compound": "COCCNC(=O)CCC1CCN(Cc2ccc(-c3ccccc3)cc2)CC1", "outcome": "inactive"}
{"compound": "COc1cccc(CC(=O)OCC(=O)Nc2nnc(-c3ccccc3)o2)c1", "outcome": "inactive"}
{"compound": "COc1ccc(C(CNS(=O)(=O)c2ccc(NC(C)=O)c(OC)c2)N2CCCC2)cc1", "note": "(stereo unspecified)", "outcome": "inactive"}
{"compound": "COc1ccc(C(CNC(=O)CCNC(=O)c2ccc(Br)cc2)N2CCOCC2)cc1", "note": "(stereo unspecified)", "outcome": "inactive"}
{"compound": "CCCCN1C(N)=NC[C@@H]1C(C)O", "note": "(stereo partly specified)", "outcome": "inactive"}
{"compound": "O=C(COc1ccccc1)NCC(=O)N/N=C/c1ccc(Br)cc1", "outcome": "inactive"}
{"compound": "O=C(CCn1cncn1)N1CCCC(N2CCN(c3ccc(F)cc3)CC2)C1", "note": "(stereo unspecified)", "outcome": "inactive"}
{"compound": "CCN(CC)CC(=O)N1CCCC(N2CCN(c3cccc(C(F)(F)F)c3)CC2)C1", "note": "(stereo unspecified)", "outcome": "inactive"}
{"compound": "O=C(c1cc(C2CC2)on1)N1CCCC(N2CCN(c3cccc(C(F)(F)F)c3)CC2)C1", "note": "(stereo unspecified)", "outcome": "inactive"}
{"compound": "C[C@@H]1CCCCO[C@H](CN(C)Cc2ccc(Cl)c(Cl)c2)[C@H](C)CN([C@@H](C)CO)C(=O)c2cc(NC(=O)c3ccccc3)ccc2O1", "outcome": "inactive"}
